Values joined by “and” are separate entries in the source; they are usually repeats but may differ in a detail not shown here. Equal entries are not always repeated. Inconclusive results are not listed. Entries that show only a call come without a potency. Active and inactive are the calls of the source. The call rests on the fitted dose curve; in most records, active means well fitted activation curve with a large enough effect in the repeat runs; inconclusive means weak or mixed curves; inactive means flat fitted curve, though single readings scatter.
Potency means the concentration at half of the fitted maximal effect.

A short description of this test: A CellTox Green Cytotoxicity Assay to monitor cytotoxicity in HepG2 cells - 40 hour (AID 1224879). Further: nearly all actives have a fitted effect of over 40% in size. The following applies: CellTox Green fluorescence; series mostly up to 76.8 µM. An outline of the steps:
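HepG2 cells were seeded together with the CellTox Green dye at 600 cells/well, left 5 h at 37 C/5% CO2, then given compounds in DMSO. Fluorescence from dye bound to dead-cell DNA was read repeatedly over 40 h of treatment at 37 C.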
On to `CCCCCCCCCCCCCC[P+](CCCC)(CCCC)CCCC`, for which the Potency was 19.4 µM (active) and 17.4 µM (active).
Next, `CCC(CO)(CO)COCC(CC)(CO)CO`: “inactive”; `Nc1cc(S(=O)(=O)O)cc2cc(S(=O)(=O)O)cc(O)c12`: “inactive”.
For `O=C(O)Cn1cnnn1`, the Potency result was “inactive”.
Next, `Oc1ccc(Cl)cc1Cc1cc(Cl)ccc1O`: “inactive”; `c1cnc2cc3c(cc2n1)C1CNCC3C1`: “inactive”; `C=C(C)C(=O)O`: “inactive”.
The same measure for `CCN(CC)CCOc1ccc(/C(=C(\Cl)c2ccccc2)c2ccccc2)cc1`: 17.7 µM (active) and 16.9 µM (active); for `NCCCCCC(=O)O`: “inactive”; for `CC(C)CCOC(=O)c1ccc(N(C)C)cc1`: 1.9 µM (active).
Next, `CCN(CC)c1ccc2c(C)cc(=O)oc2c1`: “inactive”.
In the case of `CCCNC(C)C(=O)Nc1ccccc1C` (stereo not drawn), the Potency entry is “inactive”.
As for `CCOC(=O)C(C)C(C)=O` (stereo not drawn), the Potency entry is “inactive”.

(Values after PubChem BioAssay (Tox21).)
